This note sets out measurements from PubChem BioAssay (NCI).

This is part of a sample that, as a whole, favours compounds with a hit. Of some 83,000 tested, about 20% had one in any assay.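 Treatment: one concentration, 48 hours, 96-well format. Scoring: percent growth, with anything below 10 considered active.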 A number with no mark means an inactive call. Activity calls are given as the source filed them.

This assay has as its system A549/ATCC NSCLC. Description: NCI-60 one-dose screen, 48 h (100 = growth as untreated, 0 = no growth, -100 = all killed). The conditions noted are these: 10 µM unless noted. Here is the method: Growth inhibition of the A549/ATCC human Non-Small Cell Lung tumor cell line is measured as a screen for anti-cancer activity. Cells are grown in 96 well plates and exposed to the test compound for 48 hours. Compounds are tested at a single concentration, which is 10^-5 M for most compounds. The reported endpoint is percent growth (GI% or GIPRCNT), where numbers from 0 - 100% represent growth inhibition, and numbers from -100% - 0 represent cell death. For example, a value of 40 represents 60% growth inhibition. A value of 0 means no net growth occurred over the course of the experiment. A value of -40 indicates 40% of cells at the beginning of the experiment died by the end of the experiment. A value of -100 means all cells are dead at the end of the experiment.
NCI-60 Human Tumor Cell Lines Screen was performed using the standard one-dose NCI protocol, which is described in more detail at https://dtp.cancer.gov/discovery_development/nci-60/default.htm.
Compounds with GIPRCNT values below 10 were considered active. Activity score was based on GIPRCNT using the following formula: […]
Score is 0 for GIPRCNT values of 100 or above, 50 for GIPRCNT values of 0, and 100 for GIPRCNT values of -100.
Regarding `COc1ccc(/C=C/C(=O)/C=C/c2cc3ccc(Cl)cc3[nH]c2=O)cc1`, the growth was 93.1%. On to `O=C(CCC(=O)OC1CCCC1)OC1CCCC1`, for which the growth is 91.4%.

For `COc1ccc(/C=C/C(=O)c2cccc(B(O)O)c2)cc1O`, the growth was 41.7%. To `CC(=O)Nc1ccc(S(=O)(=O)N2C(=O)CCC2C(=O)Nc2ccccc2)cc1` (stereo not given) belongs 21.3%. Consider `Cc1ccc2nc(-c3c(CCCO)noc3N)[nH]c(=O)c2c1`, for which the growth was 101%.

Take `C=CCN=C1NC(=O)/C(=C/c2cc(C(C)(C)C)c(O)c(C(C)(C)C)c2)S1`: the growth is 63.4%. `CCCCCCCC/C=C\CCCCCCCCOc1ccccc1CCOP(=O)(O)OCC[N+](C)(C)C`: the growth is 48.9%. On to `C[C@]12CC[C@@H]3c4cc(O)c(O)cc4CC[C@H]3[C@@H]1CC[C@@H]2O`, for which the growth was 43.3%.

`CCCCCCc1nc2c(c(C)nn2-c2ccccc2)c2c1CCCCC2`: the growth is 103%. As for `Cc1cc(C)c2c(=O)[nH]c(SCC(=O)Nc3cccc(S(=O)(=O)N(C)C)c3)nc2n1`, the figure is 95%; as for `CCC(c1ccc(OC)cc1)C(CC)c1ccc(OCC[N+](C)(C)C)cc1` (stereo not given), 74.3%. As for `O=C(CC(O)c1ccncc1)c1ccccc1` (stereo not given), the growth was 15.5%. As to `CCN(CC)CCSc1c2ccc(Cl)cc2nc2ccc(OC)cc12`, the growth is 74%. As for `COC(=O)CCCCN=Cc1c(O)c(O)c(C(C)C)c2cc(C)c(-c3c(C)cc4c(C(C)C)c(O)c(O)c(C=NCCCCC(=O)OC)c4c3O)c(O)c12`, the figure is 21%. To `CC1CCc2c(sc(NC(=O)CSc3nnc4ccccn34)c2C(N)=O)C1` (stereo not given) belongs 118%; to `COc1cc(CNC(=O)CCSc2nc3ccccc3c(=O)n2Cc2cc(OC)c(OC)c(OC)c2)cc(OC)c1OC`, 35%. As for `CC(=O)N1Cc2ccccc2C(C)Cc2cc(Cl)ccc21` (stereo not given), the figure is 96.5%.

As to `O=C(CN1CCN(c2cc3c(cc2F)c(=O)c(C(=O)O)cn3C2CC2)CC1)Nc1ccc(C(=O)/C=C/c2ccccc2)cc1`, the growth was 4.12% (active). Regarding `O=C(c1ccccc1)C(Cl)C(Cl)c1ccccc1` (stereo not given), the growth was 92.7%. As for `COc1ccc(C(=O)/C=C/c2cccc([N+](=O)[O-])c2)c(OC)c1`, the figure is 27.6%; as for `Clc1nc(-c2cccnc2)nc2sc3c(c12)CCCCCC3`, 94.8%; as for `Cc1cnc(NC(=O)C(Cc2ccccc2)NC(=O)c2ccccc2)s1` (stereo not given), 90.7%. As for `c1cncc(CNc2ccccc2-c2nnc(Nc3ccc4c(c3)OCCO4)o2)c1`, the growth was 31.8%.

With `Cc1nc2scc(-c3ccccc3)n2c(=O)c1CCO`, the growth was 93.6%. Regarding `O=C(CNC(=O)c1cccc2ccccc12)Nc1ccccc1Oc1ccccc1`, the growth was 9.48% (active). To `COc1ccc(Cl)cc1NC(N)=S` belongs 103%; to `NC(=O)c1cccc(N2Cc3ccccc3OC3=C2C(=O)c2c(O)ccc(O)c2C3=O)c1`, 24.7%.

With `Cc1ccc(Cn2c(-c3nonc3N)nc3ccccc32)cc1`, the growth was 57.3%.

Consider `CC/C=C\C[C@H]1C/C=C2/C(=O)C(Cl)=C[C@@H]2C/C=C\CCCC(=O)O1`, for which the growth is -9.19% (active). For `Nc1nn2cc(-c3ccc(Cl)s3)nc2c2ccccc12`, the growth is 83.9%. Take `COc1cc(C2CC(c3c(C)[n+]([O-])c4ccccc4[n+]3[O-])=NN2)cc(OC)c1OC` (stereo not given): the growth was 113%. To `Cc1cc(Nc2nc(-c3ccc(F)cc3)nc3ccccc23)n[nH]1` belongs 13.8%. To `COc1cc(NC(=O)CSc2nc3ccc(C)cc3c(=O)n2-c2ccccc2)cc(OC)c1OC` belongs 83.9%; to `O=C(Nc1ccc(OCc2nnc(-c3ccc(Cl)cc3)o2)c(F)c1)Nc1ccc(Cl)c(Cl)c1`, 32.2%; to `CCC(=O)Oc1ccc2c(c1)CC[C@@H]1[C@@H]2CC[C@]2(C)C[C@H](OC(=O)CC)C[C@@H]12`, 71.5%. As for `O=C(CCCn1c(=O)c2sc3ccccc3c2n2nnc(-c3ccccc3)c12)NCCc1cnc[nH]1`, the figure is -45.7% (active); as for `CCOC(=O)C1=C(C)NC(=O)NC1c1ccc(OCC(=O)N/N=C/c2ccc(Cl)cc2)cc1` (stereo not given), 77%. Consider `O=C1NC(Cc2c[nH]c3ccccc23)C(=O)N1Cc1ccc(Cl)cc1` (stereo not given), for which the growth is 105%. To `O=C1Nc2cc(Cl)ccc2Oc2cc(Oc3ccccc3)ccc21` belongs 62.2%; to `COc1ncc(-c2ccc3ncnc(Nc4cccc(Cl)c4)c3c2)cc1NS(=O)(=O)C1CC1`, 26.3%.
